Measured values taken from ChEMBL document CHEMBL3988442, “University of Dundee, Small-Polar-MMV Screening Library” (2021).
Results with a measured potency or affinity are listed apart.

Target: Protein translocase subunit SecA (Escherichia coli (strain K12)) (UniProt P10408)
Experiment: Assay to Identify E. coli SecA ATPase Inhibitors
Assay type: functional
Parameters: scale not given: direction of the effect not stated beside the values
Settings: 30 µM

Sequence of Protein translocase subunit SecA (Escherichia coli (strain K12)) (P10408 whole entry): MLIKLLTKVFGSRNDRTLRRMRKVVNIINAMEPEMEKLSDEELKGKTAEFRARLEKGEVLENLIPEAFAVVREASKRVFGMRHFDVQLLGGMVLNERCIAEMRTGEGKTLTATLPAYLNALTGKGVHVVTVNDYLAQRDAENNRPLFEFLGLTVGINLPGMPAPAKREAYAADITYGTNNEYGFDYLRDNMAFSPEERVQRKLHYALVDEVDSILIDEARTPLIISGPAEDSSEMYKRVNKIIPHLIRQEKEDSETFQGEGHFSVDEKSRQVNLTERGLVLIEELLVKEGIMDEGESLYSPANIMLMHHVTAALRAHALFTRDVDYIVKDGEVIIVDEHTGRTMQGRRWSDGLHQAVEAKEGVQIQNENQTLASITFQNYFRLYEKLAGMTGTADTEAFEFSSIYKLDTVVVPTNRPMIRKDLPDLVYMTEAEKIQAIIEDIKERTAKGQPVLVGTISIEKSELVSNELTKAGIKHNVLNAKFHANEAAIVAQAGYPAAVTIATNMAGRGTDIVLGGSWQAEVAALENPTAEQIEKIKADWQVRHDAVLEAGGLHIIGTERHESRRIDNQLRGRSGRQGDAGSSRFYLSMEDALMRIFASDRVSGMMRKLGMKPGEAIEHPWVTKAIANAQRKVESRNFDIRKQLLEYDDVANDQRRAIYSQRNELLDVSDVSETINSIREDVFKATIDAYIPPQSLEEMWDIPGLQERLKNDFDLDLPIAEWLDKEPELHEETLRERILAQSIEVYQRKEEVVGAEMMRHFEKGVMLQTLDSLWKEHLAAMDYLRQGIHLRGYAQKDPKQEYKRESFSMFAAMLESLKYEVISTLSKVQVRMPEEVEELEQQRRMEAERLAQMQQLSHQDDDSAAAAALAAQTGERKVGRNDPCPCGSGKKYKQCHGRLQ

Structure (SMILES)	Percent Effect
COCCNC(=O)C(C)n1cc(Br)cn1 (stereo not given)	-3.71%
Cn1nccc1C1CCN(Cc2csc(-c3ncccn3)n2)CC1	-3.65%
Cc1ccc(NS(=O)(=O)CC2=NC(=O)n3cccc3C2=O)cc1	-4.7%
COc1ccc(C)cc1S(=O)(=O)NCC(c1cccn1C)N(C)C (stereo not given)	-6.79%
CSc1ccc(CNC(c2ccccc2)c2nccn2C)cc1 (stereo not given)	-5.49%
CCCNC(=O)N1CCN(Cc2cc(C)no2)CC1	-3.25%
CN(Cc1ccco1)Cc1ccccc1CNC(=O)c1ccncc1	-4.48%
CCc1c(C)sc(NC(=O)CN2CCN(CC)CC2)c1C(=O)OC	-1.97%
COc1ccc(CN(Cc2cncn2C)CC2CCCO2)cc1OC (stereo not given)	-3.49%
O=c1ccc(-c2cccs2)nn1CN1CCN(Cc2ccccc2)CC1	-4.73%
COCC1Cn2nnc(-c3cnn(C)c3)c2CN1Cc1ccc(C)s1 (stereo not given)	-0.562%
CC1CCCCN1c1nc2c(c(=O)[nH]1)CCN(Cc1cccnc1)C2 (stereo not given)	-3.13%
O=C(Nc1ccccc1)C1CN(CC2CC2)CC12CCOCC2 (stereo not given)	-1.55%
COCCN1C[C@H]2CC[C@@]3(N=C(C)N(CC4CC4)C3=O)[C@H]2C1	-4.99%
CC(C)c1cc(C(=O)N2CCN(Cc3ccsc3)CC2)n[nH]1	-2.94%
CCc1c(C(=O)NC2CCS(=O)(=O)C2)cnn1-c1ccc(F)cc1 (stereo not given)	-2.17%
CS(=O)(=O)N1CCCC12CCCN(S(=O)(=O)c1cc(F)cc(F)c1)C2 (stereo not given)	-5.6%
COc1ccc(C2CCCCCN2S(=O)(=O)N(C)C)cc1 (stereo not given)	-0.837%
CC(Cn1ccnc1)NC(=O)NCCNC(=O)C(C)C (stereo not given)	2.77%
O=C(NCCCn1cncn1)NCC(c1ccco1)N1CCCCC1 (stereo not given)	1.3%
